KDM5B inhibitor: blocks human KDM5B histone demethylase activity | KDM5B demethylase, FDH-coupled NADH fluorescence (FDH is formaldehyde dehydrogenase) | Potency, µM (highest dose often 57.7 µM), most hits filed as inhibitors | 220,000 tested, 2.6% active | AID 1347165; active = well fitted inhibition curve with a large enough effect; inconclusive = small, poorly fitted or top-dose-only effect; inactive = no such curve, though single readings can be large or run the other way; note: potency is the fitted concentration of half-maximal effect; 0% is about no effect; nearly all actives have a fitted effect of over 70% in size
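qHTS format, multiple compound concentrations. Buffer 50 mM HEPES pH 7.5/0.01% Tween-20; 200 nM KDM5BΔAP final; 10 min compound preincubation; substrate-mix levels 12.5 µM peptide, 25 µM α-KG, 0.25 mM NAD⁺; 30 min RT; ΔRFU.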
IP6K1 inhibitor: inhibitors of human IP6K1; Q92551; IP6K1 kinase, ADP-Glo luminescence, 2 h; stronger effect = lower value; activity change, % (series mostly up to about 58 µM); 140,000 tested, 0.81% active; AID 1645851; in the data active = activity change below about -25%; note: % is set by controls: 0 for no effect and ±100 for the full control effect
Target sequence (Q92551 whole entry, looked up): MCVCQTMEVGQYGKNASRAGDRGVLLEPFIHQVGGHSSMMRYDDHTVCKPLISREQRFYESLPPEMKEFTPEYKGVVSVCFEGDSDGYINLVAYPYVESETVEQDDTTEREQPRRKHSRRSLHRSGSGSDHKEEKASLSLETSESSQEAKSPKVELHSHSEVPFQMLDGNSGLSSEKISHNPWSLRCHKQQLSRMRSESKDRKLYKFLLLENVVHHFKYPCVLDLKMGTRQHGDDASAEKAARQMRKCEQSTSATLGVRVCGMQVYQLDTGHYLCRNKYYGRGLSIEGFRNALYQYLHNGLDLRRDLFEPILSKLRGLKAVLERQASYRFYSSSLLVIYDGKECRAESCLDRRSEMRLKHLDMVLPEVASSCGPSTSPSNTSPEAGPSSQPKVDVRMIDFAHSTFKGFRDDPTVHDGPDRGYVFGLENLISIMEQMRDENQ
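ADP-Glo luminescence measures ADP made by human IP6K1 during a 2 h RT reaction with ATP/IP6 (mix at 1.3 mM/130 uM); top library doses 57.5 and 19.1 uM final.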
Numbers without * were called inactive; i = inactive; ? = inconclusive; nt = not tested or not shown; ! = a repeat was not active. Sampled rows, rich in hits. Any-hit rate of the full collection: about 2.8%.

SMILES	KDM5B inhibitor	IP6K1 inhibitor
O=C(c1ccc2c(c1)OCCN(c1cccc(OC(F)(F)F)c1)C2)N1CCOCC1	i	-11
Cn1cc(-c2cc(=O)c3ccnc(NCc4ccc(F)cc4)c3o2)cn1	32µM*	-15
O=C(C1CCN(c2nc3ncccc3o2)CC1)N1CCOCC1	nt	18
Cn1c(=O)[nH]c(=O)c2c1nc(SCCc1ccccc1)n2Cc1ccccc1	i	nt
CCC1CCC2(CC1)NC(=O)N(Cc1coc(-c3ccc(C)cc3)n1)C2=O (stereo not drawn)	i	nt
CNC(=O)CNc1nc(-c2ccsc2)nc2ccccc12	i	nt
CC(Oc1ccccc1)C(=O)N1CCN(C(=O)c2nnn3c2COC(c2ccc(Cl)cc2)C3)CC1 (stereo not drawn)	i	10
CCn1c(COc2ccc(Cl)c(C)c2)n[nH]c1=S	i	nt
CC(C)N(Cc1ccccc1)Cc1nnc2cc(-c3nc(-c4ccccc4)no3)ccn12	28µM*	10
O=C(C1CCC1)N1CCCC(Cc2nc(C3CCOCC3)no2)C1 (stereo not drawn)	35µM*	13
NCc1ccc(-c2cccc(Cl)c2)cc1	i	-16
COC(=O)CNC(=O)c1nc(-c2ccc(Cl)cc2)c2ccccn12	20µM*	4
CCOc1ccc(NC(=O)CSc2nccc(-c3cccc(OC(F)F)c3)n2)cc1	i	nt
COCCN1C(=O)CS(=O)C12CCN(C(=O)C1(c3ccc(OC)cc3)CC1)CC2 (stereo not drawn)	i	-12
N#Cc1cccc(C(=O)N2C[C@@H](Oc3cccnc3)C[C@H]2C(=O)NC2CC2)c1	nt	17
Cc1ccc(-c2cc3c(=O)n(CCNC(=O)c4cccnc4)ccn3n2)c(C)c1	i	-7
Cc1cn2nc(C(=O)NC3CCCC3)cc2c(N2CCCC2)n1	i	-16
COC(=O)C[C@@H]1CCN(C(=O)COc2ccccc2)C[C@@H]1CC1=NCCc2cc(OC)c(OC)cc21	25µM*	-1
CCC1C(=O)N(C)c2cnc(Nc3ccc(C(=O)NC4CCN(C)CC4)cc3OC)nc2N1C1CCCC1 (stereo not drawn)	nt	-13
CC(=O)N1CCC(Cc2nc(-c3ccccc3)n[nH]2)CC1	20µM*	15
O=C(c1nccc2ccccc12)N1CCC(c2noc(C3CC3)n2)C1 (stereo not drawn)	i	2
CC(O)c1cc2n(n1)CCCN(C(=O)CCc1cn3ccccc3n1)C2 (stereo not drawn)	25µM*	22
O=C(NCCCN1CCOCC1)c1ccc(-c2ccc(N3CCCCCC3)nc2)cc1	25µM*	0
CN1CCC(NC(=O)Cc2c[nH]c3ncc(-c4ccccc4)cc23)CC1	35µM*	-22
COc1ccc(N2CC(C(=O)NCc3cccc(OC)c3)NC2=O)cc1 (stereo not drawn)	i	1
SMILES	KDM5B inhibitor	IP6K1 inhibitor
CN(C)c1cc(=O)c2ccnc(-c3ccc(F)c(Cl)c3)c2o1	35µM*	-17
Cc1ccc(-c2ccccc2CN2CCC(C(=O)NCc3ccc(Cl)cc3)CC2)cc1Cl	nt	2
c1cc(N2CCOCC2)ncc1-c1noc([C@@H]2CCCN2C2CCOCC2)n1	?	27
CNc1nc2c(s1)C(c1cccc(F)c1)CC(=O)N2 (stereo not drawn)	28µM*	-67*
O=C(c1ccc(F)c(F)c1)N1CCN(c2cc(-c3ccc(Cl)cc3)[nH]n2)CC1	i	13
O=C(NC1CC1)c1cc(C2CC2)nc2onc(C3CCNCC3)c12	?	10
CCn1c(SCC(=O)c2ccc(Br)s2)nnc1-c1ccccc1OC	i	nt
COc1cccc(-c2nccc3c(=O)cc(N(C)C)oc23)c1	32µM*	-12
O=C(NC1CCc2nnc(C3CC3)n2CC1)c1cccs1 (stereo not drawn)	i	6
C=CCN(CCSc1ccccc1)C(=O)c1cnc(NCC)nc1	?	12
CCc1ccccc1Nc1nc(N)nc(CSc2nnc(C3CC3)n2C)n1	i	nt
CCCOCCNC(=O)c1c(C)noc1-c1cc(OC)cc(OC)c1	i	1
Cc1nc(N/C(N)=N/S(=O)(=O)c2ccc3ccccc3c2)nc2ccccc12	i	nt
CC(C(=O)NC(c1ccccc1)c1ccccc1)n1nc(C(=O)O)c2ccccc2c1=O (stereo not drawn)	i	nt
COc1ccccc1CNS(=O)(=O)c1cc(C(=O)Nc2cccc(C(F)(F)F)c2)ccc1F	i	19
CC1(C(=O)NCCCn2ccnc2)CCCc2cnc(Nc3ccccc3)nc21 (stereo not drawn)	i	-4
CN(C)C(=O)N1CCCC1c1nnc2n1CCNC2 (stereo not drawn)	?	6
COc1ccc(Nc2cc3c(cn2)CN(CCc2ccccc2)CCN3)cn1	?	-20
O=C(CN1C(=O)C2(CCNCC2)Nc2ccccc21)NC1CCCCCC1	i	6
O=C(Nc1ccccc1Cl)c1c2c(nc3ccccc13)CCCC2	i	nt
O=C1CSc2ccc(C(=O)OCC(=O)Nc3ccccc3[N+](=O)[O-])cc2N1	i	nt
CN(C)CCNC(=O)c1cc(-c2ccc(F)cc2)cc2ncn(C)c12	28µM*	1
COc1cc(-c2onc(C)c2C(=O)NCCCOC(C)C)cc(OC)c1OC	32µM*	6
O=C(NCc1ccc(F)cc1)c1nc(-c2cccc(C(F)(F)F)c2)c2cnccn12	28µM*	0
CCN1CCN(CC(=O)NCc2ccc3[nH]c(-c4ccc(F)cc4)c(C)c3c2)CC1	32µM*	2
SMILES	KDM5B inhibitor	IP6K1 inhibitor
CCOc1ccccc1CN1CCN(c2ncccc2C#N)CC1CCO (stereo not drawn)	?	8
Cn1nc(C(=O)N2CCCN(c3cc(-c4ccc(Cl)cc4)[nH]n3)CC2)c2ccccc21	i	-1
COc1ccccc1-c1nc2cnccn2c1NCCC(=O)N1CCc2ccccc21	28µM*	3
Cc1nc2ccc(C(=O)N3CCN(CC(=O)N4CCCCCC4)CC3)cc2nc1C	i	nt
COc1cccc(-c2cc3c(ccn3C)c(C(=O)NCCc3cnc[nH]3)n2)c1OC	40µM*	-15
O=C(CCc1cc2ccccc2o1)NC1CCCCC1	i	nt
COCC(=O)N1CCC2(CC1)CCN(Cc1cccs1)c1ccccc1O2	i	9
O=C(NCc1cccs1)c1ccccn1	i	nt
O=C(NCC1Cn2cccc2CN1Cc1ccccc1)c1ccncc1 (stereo not drawn)	28µM*	-10
COCCNc1cc(-c2noc([C@@H]3CCCN3CC(C)C)n2)ccn1	32µM*	8
CN(C)NC(=S)Nc1ccc([N+](=O)[O-])cc1	i	nt
CCC(CC)C(=O)OCc1cc(=O)n2nc(C3CC3)sc2n1	?	9
Cn1cccc1C(=O)N1CCc2nn(Cc3ccccc3)c(=O)n2CC1	i	6
O=C(Nc1ccc(F)cc1F)N1CCN(c2ccc(Cl)c(Cl)c2)CC1	i	44
COc1cccc(CCC(=O)NCc2nnc3cc(-c4nc(C5CC5)no4)ccn23)c1	28µM*	10
CC(Sc1ncnc2nc[nH]c12)C(=O)NCCc1c[nH]c2ccc(F)cc12 (stereo not drawn)	i	nt
CCCCc1cc(=O)oc2c(C)c3c(cc12)C(=O)CC(C)(C)O3	i	nt
COCCNC(=O)c1ccc2c(c1)N(C)C(CC(=O)N1CCCOCC1)CO2 (stereo not drawn)	32µM*	4
CCn1cc(Cl)c(C(=O)N2CCc3c(nc4cc(-c5ccccc5)[nH]n4c3=O)C2)n1	25µM*	26
O=C(Nc1ccc2nnc(-c3ccc(C(=O)N4CCCCC4)cc3)n2c1)C1CCC1	20µM*	-10
